The record followed here is PubChem BioAssay.

Active and inactive are the calls of the source. Unless noted, no rule for the calls is given here.

A short description of assay [1]: compounds binding Alexa647 anti-His antibody – biochemical, small-molecule microarray, 635 nm fluorescence, artefact control for SMM control protein annotation, primary screen (AID 1128).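 Also: score merges feature fluorescence with signal-to-noise for each printed compound spot.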 The note with it: higher = more signal.
The test system of assay [2] is Human papillomavirus type 1a E7 protein (residues 1-88). Put plainly: HPV1a E7 small-molecule binders, primary screen, biochemical, small-molecule microarray, residues 1-88, 635 nm (AID 1129). The note with it: small-molecule microarray binding, fluorescence 635 nm; higher = more signal.
For assay [3], the target named is Focal adhesion kinase 1 (Homo sapiens) (UniProt Q05397). Put plainly: PTK2 protein binding on printed compound slides – biochemical, small-molecule microarray, 635/667 nm fluorescence, BSA, DTT, primary screen (AID 1130).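 Also: composite of spot emission at 667 nm and signal to noise over triplicate slides.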 The note with it: 635 nm fluorescence, higher = more signal.
Focal adhesion kinase 1 (Homo sapiens), sequence (Q05397 whole entry, looked up): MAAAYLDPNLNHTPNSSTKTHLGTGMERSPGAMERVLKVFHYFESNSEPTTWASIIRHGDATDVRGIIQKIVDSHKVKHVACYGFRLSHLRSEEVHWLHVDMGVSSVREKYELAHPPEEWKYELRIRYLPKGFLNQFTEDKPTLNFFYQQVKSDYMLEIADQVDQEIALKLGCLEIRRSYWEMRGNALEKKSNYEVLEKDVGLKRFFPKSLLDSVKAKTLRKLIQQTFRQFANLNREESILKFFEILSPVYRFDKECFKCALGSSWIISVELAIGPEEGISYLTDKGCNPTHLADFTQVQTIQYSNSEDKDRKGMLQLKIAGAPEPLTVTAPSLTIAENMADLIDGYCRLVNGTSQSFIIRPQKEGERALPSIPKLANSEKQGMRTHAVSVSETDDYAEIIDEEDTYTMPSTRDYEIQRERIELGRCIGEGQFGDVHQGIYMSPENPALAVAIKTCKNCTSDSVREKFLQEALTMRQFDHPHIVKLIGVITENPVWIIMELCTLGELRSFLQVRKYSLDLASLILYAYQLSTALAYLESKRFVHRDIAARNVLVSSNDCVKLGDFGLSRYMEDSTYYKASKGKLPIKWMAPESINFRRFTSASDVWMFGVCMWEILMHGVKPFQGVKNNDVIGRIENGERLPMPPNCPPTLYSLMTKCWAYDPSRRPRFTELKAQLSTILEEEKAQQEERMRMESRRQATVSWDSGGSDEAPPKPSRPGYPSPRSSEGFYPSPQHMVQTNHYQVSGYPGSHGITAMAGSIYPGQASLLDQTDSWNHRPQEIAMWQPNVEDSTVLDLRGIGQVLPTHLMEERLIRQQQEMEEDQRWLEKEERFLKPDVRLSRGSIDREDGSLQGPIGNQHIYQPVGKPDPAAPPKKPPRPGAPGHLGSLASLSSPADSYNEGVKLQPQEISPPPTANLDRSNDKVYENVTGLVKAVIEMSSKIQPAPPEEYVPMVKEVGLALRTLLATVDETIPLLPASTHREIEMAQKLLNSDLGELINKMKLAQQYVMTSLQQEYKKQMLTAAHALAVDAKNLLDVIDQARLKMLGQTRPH
In assay [4] the test system is Fibrinogen (Alexa647-labelled). Description: Alexa647-fibrinogen binding to printed small molecules – biochemical, small-molecule microarray, 635/667 nm fluorescence, artefact control for SMM control-protein annotation, profiling panel (AID 1131).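 Also: z-score merges 667 nm fluorescence with per-spot signal-to-noise over triplicate slides.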 Conditions: fibrinogen-A647 binding fluorescence, higher = more signal.
Assay [5] deals with Follistatin (Homo sapiens) (UniProt P19883). Put plainly: FST protein binding to printed compounds – biochemical, small-molecule microarray, 635/667 nm fluorescence, primary screen (AID 1132). Conditions: 635 nm fluorescence, higher = more signal.
Follistatin (Homo sapiens), sequence (P19883 whole entry, looked up): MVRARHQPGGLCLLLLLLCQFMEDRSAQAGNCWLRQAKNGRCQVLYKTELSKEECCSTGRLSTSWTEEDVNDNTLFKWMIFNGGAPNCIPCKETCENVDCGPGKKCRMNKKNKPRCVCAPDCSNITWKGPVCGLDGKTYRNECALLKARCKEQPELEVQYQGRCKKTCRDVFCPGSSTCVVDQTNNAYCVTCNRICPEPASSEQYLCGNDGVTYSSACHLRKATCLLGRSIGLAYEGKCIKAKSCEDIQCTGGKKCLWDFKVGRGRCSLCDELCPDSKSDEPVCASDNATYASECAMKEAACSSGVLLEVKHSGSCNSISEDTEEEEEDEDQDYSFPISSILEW
The target in assay [6] is Fibroblast growth factor 2 (Homo sapiens) (UniProt P09038). Description: basic fibroblast growth factor binding to printed compounds – biochemical, small-molecule microarray, 635/667 nm fluorescence, primary screen (AID 1133). The note with it: FGF2, fluorescence 635/667, higher = more signal.
Fibroblast growth factor 2 (Homo sapiens), sequence (P09038 whole entry, looked up): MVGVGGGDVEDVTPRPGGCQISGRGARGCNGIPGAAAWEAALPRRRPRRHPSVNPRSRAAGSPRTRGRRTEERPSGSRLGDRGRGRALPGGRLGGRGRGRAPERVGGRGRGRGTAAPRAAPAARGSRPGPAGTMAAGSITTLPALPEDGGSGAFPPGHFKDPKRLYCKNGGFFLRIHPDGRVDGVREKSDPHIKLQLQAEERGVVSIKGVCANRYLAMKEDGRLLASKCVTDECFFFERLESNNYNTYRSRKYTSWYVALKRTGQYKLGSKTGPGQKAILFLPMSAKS
Assay [7] in a line: JC-1 mitochondrial potential readout, lung cancer cells – cell-based, A549, JC-1 fluorescence, basal, 24 h, 100 nL, profiling panel (AID 1138).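 Also: A549 lung adenocarcinoma cells under basal conditions with no added stimulus; test concentration not given here.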 The note with it: higher = more signal.
In a further assay the test system is Lefty1. Description: Lefty1 protein binding to printed compounds – biochemical, small-molecule microarray, 635/667 nm fluorescence, primary screen (AID 1139). The note with it: fluorescence 635/667, higher = more signal.
The test system of assay [8] is wheat germ agglutinin (Triticum aestivum), Alexa647-labelled. Put plainly: Alexa647-WGA lectin binding to printed small molecules – biochemical, small-molecule microarray, 635/667 nm fluorescence, artefact control for SMM control-protein annotation, profiling panel (AID 1140).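 Also: score merges 667 nm feature emission with signal to noise over triplicate slides.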 The note with it: WGA-A647 binding, 635 nm fluorescence, higher = more signal.
The target of assay [9] is Luciferin 4-monooxygenase (Photinus pyralis) (UniProt P08659). Put plainly: inhibition of purified Photinus pyralis luciferase – biochemical, luminescence, purified enzyme, 2006 set, primary screen (AID 1141).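 Also: cell-free assay with purified firefly luciferase at 100 ng per well in PBS; test concentration not given here.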 Conditions: purified firefly luciferase, SteadyGlo luminescence, 30 min; higher = more signal, called active from +8 up or from −8 down.
Luciferin 4-monooxygenase (Photinus pyralis), sequence (P08659 whole entry, looked up): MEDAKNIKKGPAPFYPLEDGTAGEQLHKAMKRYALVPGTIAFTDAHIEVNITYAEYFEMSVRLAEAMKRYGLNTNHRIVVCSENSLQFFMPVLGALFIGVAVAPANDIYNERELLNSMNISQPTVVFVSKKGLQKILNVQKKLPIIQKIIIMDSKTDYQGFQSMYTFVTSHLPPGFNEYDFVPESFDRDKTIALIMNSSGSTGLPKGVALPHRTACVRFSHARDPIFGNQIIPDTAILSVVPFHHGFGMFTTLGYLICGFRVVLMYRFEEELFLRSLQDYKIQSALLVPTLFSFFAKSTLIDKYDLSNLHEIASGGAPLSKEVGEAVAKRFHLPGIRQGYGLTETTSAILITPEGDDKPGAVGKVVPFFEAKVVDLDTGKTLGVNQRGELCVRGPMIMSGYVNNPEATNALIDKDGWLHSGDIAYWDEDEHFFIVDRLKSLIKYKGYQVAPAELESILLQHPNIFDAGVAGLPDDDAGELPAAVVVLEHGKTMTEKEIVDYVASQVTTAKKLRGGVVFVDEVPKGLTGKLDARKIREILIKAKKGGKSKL
In assay [10] the test system is Wnt5a (protein binding on small-molecule microarray). Put plainly: small molecules binding Wnt5a protein – biophysical, small-molecule microarray, 635/667 nm fluorescence, primary screen (AID 1142).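 Also: fluorescence read at 667 nm with signal to noise per printed feature.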 Conditions: 635 nm fluorescence, higher = more signal.
A short description of assay [11]: ATP-based viability of Huh7 replicon cells – cell-based, CellTiter-Glo luminescence, basal, 48 h, cytotoxicity control for HCV replication inhibitor project, primary screen (AID 1143).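 Also: Huh7 hepatoma cells carrying a hepatitis C replication reporter with no stimulus; test concentration not given here.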 Conditions: higher = more signal, called active from +8 up or from −8 down. (In general: In antiviral work, replicon cells carry a viral genome segment that copies itself.)
Assay [12] can be described thus: Pseudomonas biofilm growth suppression – PAO1 strain, BacTiter-Glo luminescence, LB-PBS, primary screen (AID 1144). Conditions: P. aeruginosa PAO1 biofilm, 12 h, higher = more signal.
A short description of assay [13]: basal CRE-LacZ reporter activity in PC12 – cell-based, unstimulated, primary screen (AID 1145). The note with it: no forskolin, luminescence, 4.5 h, higher = more signal, called active from +8 up or from −8 down.
A short description of assay [14]: forskolin-driven CRE-LacZ activity in PC12 – cell-based, CRE-LacZ reporter, forskolin-stimulated, primary screen (AID 1146).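 Also: PC12 cells with 6xCRE LacZ reporter stimulated by forskolin 10 µM; beta-galactosidase reporter signal reflecting CREB driven transcription.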 Conditions: luminescence, 4.5 h, higher = more signal, called active from +8 up or from −8 down.
Assay [15] concerns the target Streptavidin (Streptomyces avidinii) (UniProt P22629). Description: compounds binding control protein streptavidin – biophysical, small-molecule microarray, 635/667 nm fluorescence, artefact control for SMM compound annotation, primary screen (AID 1147).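 Also: signal reflects streptavidin binding to arrayed compounds as a control protein.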 The note with it: higher = more signal.
The nature of assay [16]: probe aInhba binding on compound microarray – biochemical, small-molecule microarray, 635/667 nm fluorescence, primary screen (AID 1148).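 Also: score merges 667nm spot fluorescence with signal-to-noise for antibody binding to printed compounds.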 Conditions: higher = more signal.
Assay [17] has as its target Torsin-1A (Homo sapiens) (UniProt O14656). Description: TOR1A wild-type binding on microarray – cell lysate, small-molecule microarray, lysate, 635/667 nm, primary screen (AID 1149). The note with it: COS7 hTOR1A-WT lysate, 635 nm fluorescence, higher = more signal.
The target is the same in assay [18]. Put plainly: torsin A mutant lysate binding on microarrays – cell lysate, small-molecule microarray, COS7 lysate, 635/667 nm fluorescence, primary screen (AID 1150).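 Also: score pools 667 nm emission and signal to noise measuring lysate protein binding.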 The note with it: COS7 hTOR1A mutant lysate, 635 nm fluorescence, higher = more signal.
Assay [19] has as its system Sonic hedgehog protein (Shh). Put plainly: Sonic hedgehog microarray binding compounds – biochemical, small-molecule microarray, 635/667 nm fluorescence, primary screen (AID 1151).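 Also: Shh protein binding to compounds spotted on small-molecule microarray slides; score combines spot fluorescence intensity with signal-to-noise across triplicate slides.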 The note with it: 635 nm fluorescence, higher = more signal.

Torsin-1A (Homo sapiens), sequence (O14656 whole entry, looked up): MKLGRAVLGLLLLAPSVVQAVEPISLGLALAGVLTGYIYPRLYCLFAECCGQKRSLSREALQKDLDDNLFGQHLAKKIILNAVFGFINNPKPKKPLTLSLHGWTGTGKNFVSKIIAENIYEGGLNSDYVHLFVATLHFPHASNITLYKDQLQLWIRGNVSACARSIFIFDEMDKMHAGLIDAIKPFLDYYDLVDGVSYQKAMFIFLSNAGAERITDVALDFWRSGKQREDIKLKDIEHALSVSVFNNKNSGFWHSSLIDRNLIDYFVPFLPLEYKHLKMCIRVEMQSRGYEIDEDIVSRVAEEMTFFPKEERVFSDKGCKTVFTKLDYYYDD
Streptavidin (Streptomyces avidinii), sequence (P22629 whole entry, looked up): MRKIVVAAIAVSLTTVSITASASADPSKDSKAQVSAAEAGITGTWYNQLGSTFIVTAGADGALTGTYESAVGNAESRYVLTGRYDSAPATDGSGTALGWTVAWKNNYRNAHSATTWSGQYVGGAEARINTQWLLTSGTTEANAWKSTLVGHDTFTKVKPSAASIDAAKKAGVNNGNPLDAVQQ

In the case of `CC(C)(C)OC(=O)CC[C@]1(C(=O)O)N=C(c2ccc(OCCCO)cc2)O[C@H]1c1ccccc1CN=[N+]=[N-]`, the composite z-score was 0.401 in [1]; 0.251 in assay [2]; -0.171 in assay [3]; -0.0709 in assay [4]; 0.467 in assay [5]; 0.13 in [6]. The composite z-score in the assay on Lefty1 was -0.482; in assay [8] it was 0.393; in assay [10], 0.108; in assay [15] it was -0.247; in [16], 0.0074; with Torsin-1A (Homo sapiens) [17], -0.61. In addition, the figures for the composite z-score (in the assay with Torsin-1A (Homo sapiens) [18]; in assay [19]) were -0.13 and -0.533, respectively. For the same compound, the z-score in assay [7] was 0.902; in [9], -2.06 (inactive); in [11], 0.109 (inactive); in assay [12], 0.618 (inactive); in assay [13], -1.09 (inactive); in assay [14], -1.7 (inactive).

As for `CCOC(=O)C1=CC[C@@H](c2cc(Cl)ccc2Cl)N(S(=O)(=O)c2ccc(C)cc2)[C@H]1c1ccc(OC)cc1`, the composite z-score in assay [1] was -0.128; in [2], -0.199; in [3] it was 0.262; in [4] it was -1.17; in [5] it was 0.258; in assay [6], -0.413. In addition, the composite z-score is -0.526 in the assay with Lefty1; 0.0203 in [8]; 1.11 in assay [10]; 0.0102 in [15]; 0.482 in assay [16]; 0.234 with Torsin-1A (Homo sapiens) [17]. Also, the composite z-score with Torsin-1A (Homo sapiens) [18] is 0.42; in [19] it was 0.172. Further, the z-score was 0.581 in [7]; 0.953 (inactive) in assay [9]; -4.08 (inactive) in [11]; 0.42 (inactive) in assay [12]; 0.472 (inactive) in [13]; -0.555 (inactive) in assay [14].

Take `C=C1C2CC3C(=C4C(CO[C@@H]4[C@H]4CCCN4S(=O)(=O)c4ccccc4[N+](=O)[O-])C4C(=O)N(C)C(=O)C34)CC2C(=O)N1C` (stereo not given in full): the composite z-score in assay [1] is -0.382; in [2], 0.128; in assay [3], 0.0722; in [4], 0.412; in [5], 0.482; in assay [6] it was 0.425. The composite z-score in the assay with Lefty1 is 0.218; in assay [8], 0.337; in [10], -0.0541; in assay [15], -0.207; in assay [16] it was -0.101; in the assay with Torsin-1A (Homo sapiens) [17], 0.942. Besides, the values for the composite z-score (in the assay with Torsin-1A (Homo sapiens) [18]; in assay [19]) were 0.107 and 0.832, respectively. Further, the z-score was 0.225 in assay [7]; 0.101 (inactive) in [9]; 0.985 (inactive) in assay [11]; 0.283 (inactive) in [12]; 3.21 (inactive) in [13]; 0.769 (inactive) in [14].

Turning to `COCCOC(=O)N1C(=O)[C@@]2(c3cc(C#CC4(O)CCCCCC4)ccc31)[C@H](C(=O)N1CCCCCCC1)[C@H]1C(=O)O[C@H](c3ccccc3)[C@H](c3ccccc3)N1[C@@H]2c1ccc(OCCO)cc1`, the composite z-score in assay [1] was 2.68; in assay [2] it was 1.24; in [3], 1.13; in assay [4] it was 0.95; in assay [5] it was 1.49; in assay [6], 1.77. Also, the composite z-score in the assay on Lefty1 is 1.7; in [8], 1.09; in assay [10], 1.19; in [15], 2.63; in assay [16] it was 1.85; with Torsin-1A (Homo sapiens) [17], 1.25. In addition, the composite z-score with Torsin-1A (Homo sapiens) [18] is 1.8; in [19], 2.17. For the same compound, the z-score in [7] is -1.18; in [9], -2.13 (inactive); in [11] it was -3.66 (inactive); in assay [12], 0.629 (inactive); in assay [13], 0.623 (inactive); in assay [14] it was -0.532 (inactive).

In the case of `CC(C)(C)OC(=O)CC[C@]1(C(=O)N2CCOCC2)N=C(c2ccc(OCCCO)cc2)O[C@H]1c1ccccc1`, the composite z-score in assay [1] came to 1.9; in assay [2], 0.645; in [3], 0.407; in [4] it was 0.886; in assay [5], 0.825; in assay [6], 0.858. For the same compound, the composite z-score is 0.398 with Lefty1; 0.298 in [8]; 0.959 in assay [10]; 2.02 in assay [15]; -0.152 in assay [16]; -0.0284 in the assay with Torsin-1A (Homo sapiens) [17]. The values for the composite z-score (in the assay with Torsin-1A (Homo sapiens) [18]; in assay [19]) were 0.618 and -0.733, respectively. Moreover, the z-score in assay [7] was 2.23; in [9] it was -1.99 (inactive); in assay [11], -1.37 (inactive); in [12], 0.838 (inactive); in [13], -0.114 (inactive); in assay [14], 1.06 (inactive).
